Results on 23 compounds are retold here after PubChem BioAssay (Tox21).

Unmarked numbers belong to inactive results. Records with an inconclusive call do not appear. Calls of active or inactive are those of the source. Unless noted, the call rests on the fitted dose curve; in most records, active means well fitted curve in the direction sought with a large enough effect in the repeat runs; inconclusive means weak or mixed curves; inactive means flat fitted curve, though single readings scatter.

A short description of experiment [1]: qHTS assay to test for compound auto fluorescence at 535 nm (green) in HEK293 cells (AID 720680). (Quantitative high-throughput screening tests each substance at several concentrations.)
A short description of experiment [2]: qHTS assay to test for compound auto fluorescence at 460 nm (blue) in HEK293 cell free culture (AID 720681). In a few lines:
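Compounds were added to cell-free DMEM with 10% FBS and fluorescence read directly. The blue channel used 405 nm excitation and 460 nm emission, with triamterene as the reference fluorophore.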

A short description of experiment [3]: qHTS assay to test for compound auto fluorescence at 535 nm (green) in HEK293 cell free culture (AID 720682). The essentials:
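Measurement is a direct plate read of green fluorescence (485 nm in, 535 nm out) after compound addition to serum-supplemented DMEM lacking cells, with fluorescein used to express intensities.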

Experiment [4] in a line: qHTS assay to test for compound auto fluorescence at 590 nm (red) in HEK293 cell free culture (AID 720683). The essentials: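 Cell-free wells of DMEM with 10% FBS received compound, and intrinsic fluorescence was read at excitation/emission 540/590 nm. Values expressed as equivalence to Rose Bengal sodium.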
A short description of experiment [5]: qHTS assay to test for compound auto fluorescence at 590 nm (red) in HepG2 cell free culture (AID 720684). The essentials: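 Auto fluorescence equivalency versus Rose Bengal sodium, red channel Ex/Em 540/590 nm; compounds in cell-free MEM/10% FBS; DMSO vehicle control.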
Experiment [6] is described as follows: qHTS assay to test for compound auto fluorescence at 460 nm (blue) in HepG2 cell free culture (AID 720685). In a few lines:
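Cell-free plates of MEM plus 10% FBS received 23 nL compound or DMSO vehicle; blue-channel (405/460 nm) intensity scored against triamterene as reference fluorophore.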

Experiment [7] can be described thus: qHTS assay to test for compound auto fluorescence at 535 nm (green) in HepG2 cell free culture (AID 720686).
The nature of experiment [8]: qHTS assay to test for compound auto fluorescence at 460 nm (blue) in HepG2 cells (AID 720687). The essentials: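 HepG2 cells in MEM with 10% FBS, attached overnight at 37 C, were exposed to compound or DMSO for 1 hr at 37 C, 5% CO2. Blue fluorescence was read at 405/460 nm, with triamterene as reference fluorophore.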
Experiment [9] concerns the target Glucocorticoid receptor (Homo sapiens) (UniProt P04150). The experiment is described as follows: qHTS assay to identify small molecule agonists of the glucocorticoid receptor (GR) signaling pathway (AID 720691; active means well fitted activation curve with a large enough effect in the signal ratio in the repeat runs, not every such curve was filed as active; the % refers to the signal ratio; further: potency means the concentration at half of the fitted maximal effect). The essentials: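 Cells: GR-bla HeLa, endogenous GR with stably integrated GRE-beta-lactamase reporter. Treatment 18 h, 37 C, compounds delivered in DMSO. Detection via LiveBLAzer B/G FRET substrate, 2 h RT, fluorescence intensity.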

For experiment [10] the target is unchanged. The experiment is described as follows: qHTS assay to identify small molecule antagonists of the glucocorticoid receptor (GR) signaling pathway (AID 720692; active means well fitted inhibition curve with a large enough effect in the signal ratio in the repeat runs, not every such curve was filed as active; the % refers to the signal ratio). In a few lines:
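Quantitative HTS in antagonist format: HeLa cells expressing endogenous GR and a stably integrated GRE-bla reporter, stimulated with 5 nM dexamethasone (final) alongside test compounds for 18 h.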
On the % scale 0 is the no-effect control and ±100 the full control effect.

Chain of Glucocorticoid receptor (Homo sapiens) (P04150 whole entry, looked up): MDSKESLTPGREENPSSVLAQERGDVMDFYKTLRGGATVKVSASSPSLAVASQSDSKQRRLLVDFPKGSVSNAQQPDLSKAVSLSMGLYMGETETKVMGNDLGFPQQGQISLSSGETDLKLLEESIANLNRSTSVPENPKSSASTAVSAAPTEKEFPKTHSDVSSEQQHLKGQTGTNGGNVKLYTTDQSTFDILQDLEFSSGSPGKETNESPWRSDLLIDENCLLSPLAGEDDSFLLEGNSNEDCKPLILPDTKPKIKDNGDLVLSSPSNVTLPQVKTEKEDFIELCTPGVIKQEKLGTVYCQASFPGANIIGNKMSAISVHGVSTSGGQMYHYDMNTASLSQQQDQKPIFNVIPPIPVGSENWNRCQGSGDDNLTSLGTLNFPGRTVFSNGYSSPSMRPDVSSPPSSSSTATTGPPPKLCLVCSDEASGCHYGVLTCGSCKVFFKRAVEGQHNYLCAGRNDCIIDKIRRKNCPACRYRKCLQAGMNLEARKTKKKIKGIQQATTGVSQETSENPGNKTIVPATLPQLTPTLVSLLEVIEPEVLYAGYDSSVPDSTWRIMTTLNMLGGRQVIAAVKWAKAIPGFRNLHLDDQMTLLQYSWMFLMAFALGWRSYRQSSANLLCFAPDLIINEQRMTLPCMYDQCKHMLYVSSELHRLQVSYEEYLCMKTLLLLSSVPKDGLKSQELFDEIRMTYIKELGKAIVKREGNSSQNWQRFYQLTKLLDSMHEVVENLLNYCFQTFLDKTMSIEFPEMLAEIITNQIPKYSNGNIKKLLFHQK

Turning to `NCCOCCOCCN`, the compound was classed as inactive in [1], in experiment [3], in experiment [4], in [5], in experiment [6] and in experiment [7]. Also, in experiment [8], the compound was called inactive. The Potency entry in experiment [2] and in experiment [9] was “inactive” throughout.
On to `CC(C)C[C@H](NC(=O)[C@H](Cc1ccccc1)NC(=O)c1cnccn1)B(O)O`, for which the compound was called inactive in [1], in experiment [3], in experiment [4], in experiment [5], in experiment [6] and in experiment [7]. The compound was classed as inactive in [8]. The Potency entry in [2] and in experiment [9] was “inactive” in each case.
Turning to `C=C[Si](OCC)(OCC)OCC`, the compound was classed as inactive in experiment [1], in experiment [3], in experiment [4], in experiment [5], in [6] and in experiment [7]. For the same compound, in [8], the compound was called inactive. For the same compound, the Potency result in experiment [2], in experiment [9] and in experiment [10] was “inactive” each time.
As for `Cc1ccc2ccccc2c1[N+](=O)[O-]`, the compound was classed as inactive in [1], in experiment [3], in [4], in experiment [5], in [6] and in experiment [7]. In addition, the compound was called inactive in experiment [8]. Further, the Potency entry in experiment [2] and in experiment [9] was “inactive” in each case.
As for `O=C1c2ccccc2C(=O)C1c1ccc2cc(S(=O)(=O)O)cc(S(=O)(=O)O)c2n1`, the call in [1], in [3], in [4], in [5], in [6] and in experiment [7] was inactive. Further, the compound was called inactive in experiment [8]. The Potency entry in [2] and in [9] was “inactive” throughout.
`C=Cc1ccc(C=C)cc1`: the compound was called inactive in experiment [1], in experiment [3], in experiment [4], in [5], in experiment [6] and in experiment [7]. For the same compound, the compound was called inactive in experiment [8]. Further, the Potency result in experiment [2], in experiment [9] and in experiment [10] was “inactive” each time.
On to `CCCCOC(=O)CC#N`, for which the compound was classed as inactive in experiment [1], in experiment [3], in experiment [4], in [5], in [6] and in experiment [7]. Moreover, the outcome in [8] was inactive. Besides, the Potency result in [2] was “inactive”.
Turning to `Cc1cc(C)n(CO)n1`, the outcome in experiment [1], in experiment [3], in experiment [4], in experiment [5], in [6] and in [7] was inactive. The compound was classed as inactive in experiment [8]. The Potency result in experiment [2], in experiment [9] and in [10] was “inactive” each time.
Regarding `Clc1cccc(C(c2ccc3nc[nH]c3c2)n2ccnc2)c1` (stereo not given), the compound was classed as inactive in experiment [1], in experiment [3], in [4], in experiment [5], in experiment [6] and in experiment [7]. The call in experiment [8] was inactive. For the same compound, the Potency result in experiment [2] and in experiment [9] was “inactive” each time.
Consider `CC(C)CCCCCOC(=O)CS`, for which the call in experiment [1], in experiment [3], in experiment [4], in experiment [5], in experiment [6] and in experiment [7] was inactive. Besides, the compound was classed as inactive in experiment [8]. For the same compound, the Potency result in experiment [2], in experiment [9] and in experiment [10] was “inactive” throughout.
As for `CC/C=C/CCO`, the outcome in experiment [1], in experiment [3], in [4], in experiment [5], in experiment [6] and in [7] was inactive. In experiment [8], the compound was called inactive. The Potency entry in [2] and in experiment [9] was “inactive” each time.
`OCC(O)c1ccccc1` (stereo not given): the call in experiment [1], in [3], in [4], in [5], in [6] and in [7] was inactive. Moreover, in experiment [8], the call was inactive. Besides, the Potency result in [2] was “inactive”.
Turning to `CC(=O)OCC(=O)[C@@]1(O)CC[C@H]2[C@@H]3CCC4=CC(=O)C=C[C@]4(C)[C@@]3(F)[C@@H](O)C[C@@]21C`, the fluorescence, % of fluorescein in experiment [1] is -0.0592% [at 18.6 µM]. Besides, the fluorescence, % of fluorescent control in experiment [2] was -0.0825% [at 18.6 µM]; in [4], 0.0194% [at 18.6 µM]; in experiment [6], 0.0112% [at 18.6 µM]; in experiment [8], -0.158% [at 18.6 µM]. Further, the activity change in experiment [3] was 0.114% [at 18.6 µM]. The fluorescence, % of Rose Bengal in experiment [5] was -0.0287% [at 18.6 µM]. In addition, in [7], the fluorescence, % of fluorescein control was -0.0779% [at 18.6 µM]. Also, in [9], the Potency is 12.9 nM (active).
Consider `CCCCCCCCCC(C)C=O` (stereo not given), for which the result in [1], in experiment [3], in experiment [4], in experiment [5], in experiment [6] and in experiment [7] was inactive. Moreover, the compound was classed as inactive in experiment [8]. For the same compound, the Potency result in [2] and in [9] was “inactive” each time.
In the case of `CCCCCCCCC(=O)OCC(C)OC(=O)CCCCCCCC` (stereo not given), the outcome in experiment [1], in experiment [3], in [4], in experiment [5], in [6] and in experiment [7] was inactive. The result in [8] was inactive. Besides, the Potency result in [2] and in experiment [9] was “inactive” throughout.
Regarding `c1ccc(CN(Cc2ccccc2)Cc2ccccc2)cc1`, the outcome in experiment [1], in experiment [3], in experiment [4], in experiment [5], in experiment [6] and in [7] was inactive. Also, the outcome in experiment [8] was inactive. Further, the Potency entry in experiment [2] and in experiment [9] was “inactive” each time.
On to `CC(C)C/C=C(\C=O)c1ccccc1`, for which the compound was classed as inactive in experiment [1], in experiment [3], in [4], in experiment [5], in [6] and in [7]. The compound was called inactive in [8]. For the same compound, the Potency result in experiment [2] and in experiment [9] was “inactive” throughout.
Consider `CCCCCCCCOCCCN`, for which the outcome in experiment [1], in experiment [3], in experiment [4], in [5], in experiment [6] and in [7] was inactive. Besides, in [8], the compound was classed as inactive. Besides, the Potency entry in experiment [2] and in experiment [9] was “inactive” each time.
For the compound `C1CCN(CN2CCCCC2)CC1`, the compound was called inactive in experiment [1], in experiment [3], in [4], in [5], in experiment [6] and in experiment [7]. Further, the result in experiment [8] was inactive. Also, the Potency entry in experiment [2] and in [9] was “inactive” throughout.
Take `CCCCOC(=O)C(C)Oc1ccc(Oc2ccc(C(F)(F)F)cn2)cc1` (stereo not given): the compound was classed as inactive in experiment [1], in experiment [3], in [4], in experiment [5], in [6] and in experiment [7]. In [8], the compound was called inactive. Moreover, the Potency entry in experiment [2] and in [9] was “inactive” each time.
In the case of `CC(Cc1ccccc1)(NC(=O)CN)c1ccccc1` (stereo not given), the call in [1], in experiment [3], in experiment [4], in experiment [5], in experiment [6] and in experiment [7] was inactive. Further, in experiment [8], the call was inactive. Moreover, the Potency entry in [2] and in [9] was “inactive” in each case.
Regarding `CO[C@@H]1[C@@H](O[C@@H]2O[C@H](C)[C@@H](O[C@H]3C[C@@](C)(O)[C@@H](O)[C@H](C)O3)[C@H](N(C)C)[C@H]2O)[C@@H](CC=O)C[C@@H](C)[C@@H](O[C@@H]2CC[C@H](N(C)C)[C@@H](C)O2)/C=C/C=C/C[C@@H](C)OC(=O)C[C@H]1OC(C)=O`, the call in experiment [1], in experiment [3], in [4], in experiment [5], in experiment [6] and in experiment [7] was inactive. Moreover, in [8], the compound was called inactive. Besides, the Potency result in experiment [2] and in experiment [9] was “inactive” throughout.
For the compound `C/C(=C(\CCO)SS/C(CCO)=C(\C)N(C=O)Cc1cnc(C)nc1N)N(C=O)Cc1cnc(C)nc1N`, the result in experiment [1], in experiment [3], in experiment [4], in experiment [5], in experiment [6] and in experiment [7] was inactive. For the same compound, the result in experiment [8] was inactive. Moreover, the Potency entry in experiment [2], in [9] and in [10] was “inactive” each time.
